Several values for one entry are separate records, joined by “and”; a condition that tells them apart may be missing. Equal entries are not always repeated. Inconclusive results are not listed. Where a call stands in place of a potency, no number is given. Activity calls are given as the source filed them. The call rests on the fitted dose curve.
Potency means the concentration at half of the fitted maximal effect.

This experiment is described as follows: qHTS assay to identify small molecule agonists of the hypoxia (HIF-1) signaling pathway - cell viability counter screen (AID 1224844). Further: nearly all actives have a fitted effect of over 50% in size. The conditions noted are these: HRE-bla ME-180 viability, CellTiter-Glo luminescence, 17 h; series mostly up to 76.8 µM. The source says:
National Center for Advancing Translational Sciences [NCATS]
NIH Chemical Genomics Center [NCGC]
U.S. Environmental Protection Agency [EPA]
National Institutes of Environmental Health Sciences [NIEHS]
National Toxicology Program [NTP]
U.S. Food and Drug Administration [FDA]
Hypoxia-inducible factor-1 (HIF-1) is the major hypoxia-regulated transcription factor that controls cellular responses to low oxygen concentration. HIF-1 is composed of two subunits: hypoxia responsive HIF-1-alpha and constitutively expressed HIF-1-beta, which is also known as aryl hydrocarbon receptor nuclear translocator. During hypoxic conditions, HIF-1-alpha heterodimerizes with HIF-1-beta and translocates into the nucleus where the HIF-1 complex binds to the hypoxia-response element (HRE) and activates expression of target genes such as VEGF (vascular endothelial growth factor). The HIF-1 pathway is essential to normal growth and development, and is involved in the pathophysiology of cancer, inflammation, and ischemia.
Using a beta-lactamase reporter-gene under control of the hypoxia response element, a cell-based assay [CellSensor(TM) HRE-bla ME-180 from Life Technologies, Carlsbad, CA] was used to measure hypoxia-induced signaling. Tox21 10K library compounds were measured for their ability to induce the reporter gene activity. The cytotoxicity of the Tox21 compound library against HRE-bla ME-180 cell line was tested in parallel by measuring cell viability using CellTiter-Glo assay (Promega, Madison, WI) in the same assay wells.
Tox21 Assay Protocol Summary:
HRE-bla ME-180 cells were dispensed at 2,000 cells per well in 6 uL of assay medium containing 0.5% dialyzed FBS into black wall/clear-bottom 1536-well plates using a Multidrop Combi (Thermo Scientific, Waltham, MA) dispenser. After the assay plates were incubated at 37C and 5% CO2 for 5 hrs, 23 nL of compounds dissolved in DMSO, positive controls or DMSO only was transferred to each well of the assay plate using a Pintool station (Kalypsys, San Diego, CA). The assay plates were incubated at 37C and 5% CO2 for 17 hrs. One uL of LiveBLAzerTM B/G FRET substrate (CCF4-AM) (Life Technologies) was added to each well using a Flying Reagent Dispenser (FRD, Aurora Discovery, San Diego, CA). After 2 hr incubation at room temperature, fluorescence intensity (405 nm excitation, 460 nm and 530 nm emissions) was measured using an Envision plate reader (PerkinElmer, Shelton, CT). For cytotoxicity, 4 ul/well of CellTiter-Glo reagent was added into the assay plates using an FRD. After 30 min incubation at room temperature, the luminescence intensity was measured using a ViewLux plate reader (PerkinElmer).
As for `O=C1NC2CCCCN2C12CCN(CCCN1c3ccccc3CCc3ccc(Cl)cc31)CC2` (stereo not given), the Potency result was “inactive”.

As for `CCN=c1cc2oc3cc(NCC)c(C)cc3c(-c3ccccc3C(=O)OCC)c-2cc1C`, the Potency is 38.9 µM (active).

As for `CCC(=O)OCCc1ccccc1`, the Potency result is “inactive”.

As to `COC(=O)C1=C(C)NC(C)=C(C(=O)OCCCN2CCC(c3ccccc3)(c3ccccc3)CC2)C1c1cccc([N+](=O)[O-])c1` (stereo not given), the Potency was 21.3 µM (active).

Turning to `CCOCN(C(=O)CS(=O)(=O)O)c1c(C)cccc1CC`, the Potency entry was “inactive”.

On to `CCCCCCCCCCc1ccccc1`, for which the Potency entry is “inactive”.

For `CCCCCCCOC(=O)c1ccc(O)cc1`, the Potency is 55 µM (active).

On to `Cc1cnccn1`, for which the Potency result was “inactive”.

In the case of `O=Nc1ccc(NO)cc1`, the Potency entry was “inactive”.

Take `CC(=O)Oc1ccc(C2(c3ccc(OC(C)=O)cc3)C(=O)Nc3ccccc32)cc1`: the Potency was 0.0425 µM (active).

Consider `CN1[C@@H]2CC[C@H]1CC(OC(=O)C(CO)c1ccccc1)C2` (stereo not given in full), for which the Potency entry was “inactive”.

As for `O=c1cccc[nH]1`, the Potency result is “inactive”.

As to `CCCCNc1c(C(=O)OCC)c(C)nc2c1cnn2CC`, the Potency result is “inactive”.

`COc1nccnc1CC(C)C`: the Potency result is “inactive”.

`CC(C)C(=O)OCc1ccccc1`: the Potency entry was “inactive”.

For `O=C(O)Cc1ccc(OCCNC[C@H](O)c2ccccc2)cc1`, the Potency entry is “inactive”.

On to `CC[N+](CC)(CC)Cc1ccccc1`, for which the Potency result is “inactive”.

On to `ClC/C=C\CCl`, for which the Potency entry was “inactive”.

As to `OCCCc1cccnc1`, the Potency entry is “inactive”.

Consider `CCCCCCC(C)OC(=O)COc1nc(F)c(Cl)c(N)c1Cl` (stereo not given), for which the Potency entry was “inactive”.

As for `Cc1ccc2ccc3cccc4ccc1c2c34`, the Potency result is “inactive”.

Consider `CC(C)N=C(N)/N=C(\N)Nc1ccc(Cl)cc1`, for which the Potency entry is “inactive”.

Take `CCN(CC)CCOC(=O)C1(C2CCCCC2)CCCCC1`: the Potency result is “inactive”.

As to `CCO[Si](C)(C)OCC`, the Potency result is “inactive”.

On to `OCCC(O)CO` (stereo not given), for which the Potency result is “inactive”.

Consider `CCCCCCCOC(=O)c1ccccc1C(=O)OCCCCCCC`, for which the Potency result is “inactive”.

In the case of `CC(=O)OC1CCCCC1`, the Potency result is “inactive”.

Regarding `Brc1ccccn1`, the Potency result is “inactive”.

With `CCCCCCCCCCCCCc1ccccc1`, the Potency entry is “inactive”.

Consider `CCCCCCCC(OC)OC`, for which the Potency result was “inactive”.

Take `CN(C)CCCN1c2ccccc2CCc2ccccc21`: the Potency is 38.9 µM (active).

For the compound `CSc1ccc2c(c1)N(CCC1CCCCN1C)c1ccccc1S2` (stereo not given), the Potency is 21.8 µM (active) and 21.3 µM (active).

As to `Oc1cc2ccccc2cc1O`, the Potency entry is “inactive”.

Regarding `CC1CCCCC1`, the Potency entry is “inactive”.

As to `CC=O`, the Potency was 40.7 µM (active).

For `CCCCCCCCC(C)=O`, the Potency result is “inactive”.

`O=C1NCN(c2ccccc2)C12CCN(CCCC(c1ccc(F)cc1)c1ccc(F)cc1)CC2`: the Potency was 10.7 µM (active).

With `O=C(O)CC(=O)O`, the Potency result is “inactive”.

With `C(=C/c1ccccc1)/c1ccccc1`, the Potency result was “inactive”.

As to `c1ccc(Nc2cccc3ccccc23)cc1`, the Potency entry was “inactive”.

For the origin of these results see PubChem BioAssay (Tox21).
